Bioassay records: PubChem, several laboratories
CYP2C9 activ: increases human cytochrome P450 2C9 activity; recombinant CYP2C9, luciferin-H conversion, luminescence; stronger effect = higher value; factor 1 = untreated enzyme, 0 = blocked; AID 1024; P11712; activation factor at 5 µM; 96,000 compounds, 1.4% hits;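 active = activation factor of 2 or more for CYP2C9 at a 5 µM dose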;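 note: 0 = sulfaphenazole-blocked wells and 1 = vehicle-only wells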
EphB4 ephrin blk: EphB4-ephrin-B2 interaction antagonism | AID 720 | 97,000 compounds, 0.15% hits | EphB4 LBD / TNYL-RAW-Alexa532 peptide, fluorescence polarization | inhibition, % at 7 µM;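 active = inhibition above the screen-wide mean inhibition plus 3 SD, cut at about 15% in these data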;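 note: 0% = DMSO wells and 100% = excess unlabeled TNYL-RAW peptide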
Target sequence (P54760 whole entry, looked up, the tested form may be a part): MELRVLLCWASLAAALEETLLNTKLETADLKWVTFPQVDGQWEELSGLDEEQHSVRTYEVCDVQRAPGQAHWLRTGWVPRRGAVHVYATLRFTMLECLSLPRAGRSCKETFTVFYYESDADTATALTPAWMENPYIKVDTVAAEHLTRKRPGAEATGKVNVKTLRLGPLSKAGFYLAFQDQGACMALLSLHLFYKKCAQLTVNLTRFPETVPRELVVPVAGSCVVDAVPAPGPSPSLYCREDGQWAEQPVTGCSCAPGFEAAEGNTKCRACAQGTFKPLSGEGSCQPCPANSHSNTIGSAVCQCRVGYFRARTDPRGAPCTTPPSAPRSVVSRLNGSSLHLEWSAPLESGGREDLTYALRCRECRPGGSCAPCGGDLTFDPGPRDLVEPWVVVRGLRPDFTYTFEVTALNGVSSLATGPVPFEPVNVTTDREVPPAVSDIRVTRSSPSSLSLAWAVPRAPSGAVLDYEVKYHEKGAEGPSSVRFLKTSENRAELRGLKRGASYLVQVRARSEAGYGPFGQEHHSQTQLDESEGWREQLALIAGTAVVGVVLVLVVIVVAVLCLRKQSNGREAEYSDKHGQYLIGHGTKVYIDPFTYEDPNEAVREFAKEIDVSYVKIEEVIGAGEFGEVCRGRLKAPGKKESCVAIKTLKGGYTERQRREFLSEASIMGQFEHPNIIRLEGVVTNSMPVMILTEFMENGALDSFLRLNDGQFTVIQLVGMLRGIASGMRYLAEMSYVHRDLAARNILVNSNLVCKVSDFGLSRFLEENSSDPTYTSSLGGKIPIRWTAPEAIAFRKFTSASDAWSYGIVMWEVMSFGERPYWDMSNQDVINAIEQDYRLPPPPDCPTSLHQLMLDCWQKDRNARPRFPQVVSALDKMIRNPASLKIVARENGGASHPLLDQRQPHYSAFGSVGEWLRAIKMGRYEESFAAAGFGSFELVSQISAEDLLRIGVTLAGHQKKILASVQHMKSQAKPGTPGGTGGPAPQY
CYP2C19 activ: increases human CYP2C19 enzyme activity | P33261 | recombinant CYP2C19, luciferin-H EGE luminescence; stronger effect = higher value; 0 = fully inhibited enzyme, 1 = untreated enzyme | activation factor at 5 µM | 96,000 tested, under 10 active | AID 1025;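 active = activation factor of at least 2 at 5 µM in the primary screen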;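 note: 0 = wells with 2.5 mM tranylcypromine and 1 = vehicle-only wells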
CYP2C19 inh: inhibitors of human CYP2C19 | AID 778 | CYP2C19 Supersomes, luciferin-H EGE luminescence, 30 min | 96,000 compounds, 21% hits | inhibition, % at 5 µM | P33261;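 active = CYP2C19 inhibition above a set limit at 5 µM in the primary screen, cut at about 50% in these data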;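 note: plate controls were negative control wells for no effect and 2.5 mM tranylcypromine positive control for full effect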
CYP2C9 inh: blocks human cytochrome P450 2C9. P11712. CYP2C9 Supersomes, luciferin-H conversion, luminescence. inhibition, % at 5 µM. 96,000 compounds, 20% hits;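 active = blocking of liver enzyme CYP2C9 beyond about 50% at 5 µM, limit read from the data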
The depositor's hits bear a star; / = no result given. Rows were chosen to be rich in hits. Some 27% of all compounds tested hit in one or more screens of this group.

SMILES	CYP2C9 activ	EphB4 ephrin blk	CYP2C19 activ	CYP2C19 inh	CYP2C9 inh
COCCNC(=O)C(c1ccc(C)cc1)N(C(=O)CCC(=O)Nc1ccccn1)C1CCCC1 (stereo not given)	1	-15.9	0.8	17.7	-3.9
O=C(NCC(c1cccnc1)N1CCN(c2ccccc2F)CC1)C1CCCCC1 (stereo not given)	0.5	3.6	0.2	78.9*	49.2
CCc1nc(SCC(=O)Nc2cc(C)on2)n[nH]1	1	0.9	0.9	8.2	2.9
COC(=O)c1sccc1-n1cccc1C(=O)C(=O)N1CC(C)OC(C)C1 (stereo not given)	1.4	3.0	0.8	17.5	-38.5
CCNC(=O)c1ccc(-n2nc(C(F)(F)F)c3c2CCCC3)cc1	2.5*	4.6	0.8	20.5	-146.4
C#CCOc1c(Br)cc(/C=N\NC(=O)CN2CCOCC2)cc1OCC	0.4	3.0	0.7	31.2	58.8*
Nn1c(COc2ccccc2)nc2ccccc2c1=O	0.8	-0.9	0.5	51.8*	23.3
Cc1ccc2nc(C)cc(NCCO)c2c1	1.3	-2.5	1.2	-21.2	-27.2
O=C1OC(Nc2ccccn2)c2ccccc21 (stereo not given)	1	1.3	1.1	-8.7	4.9
O=C(NCc1ccco1)Nc1ccc2snnc2c1	0.1	-8.4	0.2	83.2*	85.9*
Cc1cccc(-c2nnc3sc(-c4ccccc4)nn23)c1	0.9	-6.7	0.7	29.2	11.8
Cc1noc(C)c1COC(=O)Cc1ccc(Cl)cc1	0.4	3.6	0.1	92.5*	55.4*
O=C(O)c1ccccc1C(=O)NCc1cccnc1	1	-3.5	0.7	31.7	-2.3
Cc1nc(C)c(NC(=O)N2CCc3ccccc32)cc1NC(=O)N1CCc2ccccc21	0.2	-1.4	0.5	52.4*	76.7*
COc1cc(OC)c(C2SCCN2S(=O)(=O)c2ccc(F)cc2)cc1OC (stereo not given)	0.7	-7.1	0.4	60.4*	31.5
O=C(Cn1c(=O)oc2cc(S(=O)(=O)N3CCCC3)ccc21)N1CCc2ccccc2C1	0.4	-5.5	1	2.6	63.7*
CC(C)C(=O)NC(c1ccco1)c1ccc2cccnc2c1O (stereo not given)	0.9	-4.7	1	-1.7	8.4
Cc1ccc(-c2sc(C)nc2CC(=O)O)cc1	0.9	-3.3	0.6	36.5	7.6
COc1cccc(-n2nnc3c(=O)n(Cc4ccc(F)cc4)cnc32)c1	1.3	6.0	0.7	26.6	-27.3
Cc1ccc(OCc2ccc(C(=O)Nc3c(C)nn(Cc4c(F)c(F)c(F)c(F)c4F)c3C)o2)c([N+](=O)[O-])c1	0.4	3.7	0.4	57.1*	56.8*
COCCOC(=O)C1=C(C)N=C2SCCC(=O)N2C1c1ccc(OC(=O)c2ccco2)cc1 (stereo not given)	0.3	1.8	0.3	72.7*	73.2*
CCc1cc(C(=O)Nc2ccc(C)cc2Br)cs1	/	-4.5	/	/	/
CN(C)CCN1C(=O)c2oc3ccc(F)cc3c(=O)c2C1c1ccncc1 (stereo not given)	0.7	2.7	0.8	22.4	26.2
Cc1cc(/C=N/n2cnnc2)c(C)n1-c1ccc(OCc2ccc(F)cc2)cc1	0.8	8.6	0.7	25.5	17.4
CCc1ccc2c(c1)C(C)=CC(C)(C)N2	0.7	4.3	0.6	43.6	31.3
SMILES	CYP2C9 activ	EphB4 ephrin blk	CYP2C19 activ	CYP2C19 inh	CYP2C9 inh
CCOC(=O)c1ccc(NC(=O)NCc2ccncc2)cc1	0.3	7.4	0.8	24.1	73.1*
Cc1ccc(O)c(NC(=O)c2cccc(NC(=O)c3ccco3)c2)c1	1	-3.5	0.5	52.9*	2.3
CCc1nnc(NC(=O)C2Cc3ccccc3CN2S(=O)(=O)c2cccs2)s1 (stereo not given)	0.4	2.1	0.4	61.1*	63.4*
CCCCN(C)S(=O)(=O)c1ccc(C(=O)Nc2nnc(CSC)o2)cc1	0.2	-6.4	1	4.1	85.0*
O=C(NCc1cccnc1)C1c2ccccc2C(=O)N1Cc1ccco1 (stereo not given)	0.8	3.9	0.2	78.3*	20.6
CCCNS(=O)(=O)c1ccc(NC(=O)c2cccnc2)cc1	0	4.3	0.6	37.7	97.6*
O=S(=O)(NCCc1ccccc1)c1cccc2nsnc12	0.4	-2.8	0	99.4*	59.4*
COc1ccc(N(CC(=O)N2CCCC(C)C2)S(=O)(=O)c2c(C)nn(C)c2C)cc1 (stereo not given)	0.6	-4.4	0.5	53.4*	37.4
CC(C)(C)C(=O)Nc1nc(=S)ss1	0.1	0.9	0.7	33.3	92.0*
COC(=O)c1c(NC(=O)c2c(C)noc2C)sc2c1CCCCCC2	0.8	10.3	1	0.0	16.7
CS(=O)(=O)N(CC(=O)NC1CC1)c1cccc(F)c1	1	-2.4	0.1	88.0*	-4.7
C1=CCC(/C=N/n2cnnc2)CC1 (stereo not given)	0.9	/	0.9	7.7	9.1
CN(CCCNC(=O)c1cccc(N2CCCC2=O)c1)c1ccccc1	/	-2.0	/	/	/
COc1ccccc1N=c1oc2cc(O)ccc2cc1C(N)=O	0.3	0.5	0.9	9.4	70.9*
Cc1ccc(N2C(=O)N(CC(=O)NCc3ccc(Cl)cc3)C(=O)C2C)cc1 (stereo not given)	0.8	4.1	0.3	73.8*	22.3
COC(=O)c1cc2c(s1)CS(=O)C2 (stereo not given)	/	-12.7	/	/	/
CC(=O)c1cnc(Nc2nc(C)c3ccc(C)cc3n2)nc1C	1	1.9	1	0.0	3.0
CCOC(=O)N1CCN(C(=O)CN(Cc2ccccc2)S(=O)(=O)c2ccc(OC)c(Cl)c2)CC1	0.5	-0.7	0.1	88.8*	54.9*
Cc1nn(-c2ccccc2)c(C)c1NC(=O)COc1ccc2ccccc2c1	1.2	-11.5	0.3	74.4*	-24.3
CC(=O)c1c(C)n(CCO)c2ccc(O)cc12	1.1	-7.2	1	4.2	-14.9
CC1CCN(c2ncnc3c2cnn3-c2ccccc2)CC1	0.8	3.6	0.8	17.5	20.6
CC1CCCN(Cc2cccc(Oc3ccccc3)c2)C1 (stereo not given)	0.9	-0.5	0.3	67.3*	11.3
CCN(C(=O)CSc1nc2cc(C(=O)OC)ccc2c(=O)n1Cc1ccco1)c1cccc(C)c1	0.1	-1.5	0.4	64.2*	91.6*
COc1ccc(CCN2C(=O)C3C4C=CC(C4)C3C2=O)cc1OC (stereo not given)	1.1	6.0	0.4	57.4*	-6.4
CC(C)(C)c1nn(-c2ccccc2)c2[nH]c(=O)c(CNc3ccc4c(c3)OCCO4)cc12	0.9	-2.3	0.9	6.3	7.5
SMILES	CYP2C9 activ	EphB4 ephrin blk	CYP2C19 activ	CYP2C19 inh	CYP2C9 inh
COC(=O)c1ccc2c(=O)n(C3CCCCC3)c(SCC#N)nc2c1	1.1	2.1	1.1	-5.8	-9.1
COC(=O)c1[nH]c(C)c(/C(O)=C2\C(=O)C(=O)N(CCN(C)C)C2c2ccc(C)o2)c1C (stereo not given)	1	-3.0	1	-3.7	-2.7
Cc1ccc2nc3c(cc(C#N)c(=O)n3-c3nccs3)c(=O)n2c1	1.1	/	1	-1.8	-6.4
N#CC1=C(C2CC2)CC(c2ccccc2)C(C#N)=C1N (stereo not given)	0.9	0.7	0.4	56.8*	7.4
C/C(N)=C(/C#N)C(=O)COC(=O)c1ccncc1	0.6	-2.0	0.4	64.7*	41.5
O=C(NC1CCCCC1)C(c1ccncc1)N(Cc1ccc2c(c1)OCO2)C(=O)c1cnsn1 (stereo not given)	/	5.0	/	/	/
COC(=O)CCSCC(=O)Nc1cc(C)on1	0.9	-1.3	1	3.2	6.2
